KB-V1 MDR tox = kills drug-selected multidrug resistant KB-V1 cells. KB-V1 MDR cells viability, CellTiter-Glo, 72 h. Potency, µM (titrated, usually from 46.1 µM), most hits filed as cytotoxic. 400,000 tested, 3.4% active; note: potency is the fitted concentration of half-maximal effect; nearly all actives have a fitted effect of over 60% in size
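Compound-treated KB-V1 multidrug-resistant cells, 72 h, 37 degrees C; viability by CellTiter-Glo. Fitted qHTS curves give the values.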
PI4K2A inh = inhibitors of human PI4K2A | Q9BTU6 | activity change, negative = inhibition, % at 76.9 µM | 420,000 tested, 0.13% active | purified PI4K2A, ADP-Glo luminescence, 1 h; stronger effect = lower value | AID 1346378; in the data active = activity change below about -50%; inconclusive = mostly about -30% to -49%;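 note: -100% = wells without enzyme as full effect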
Target sequence (Q9BTU6 whole entry, looked up): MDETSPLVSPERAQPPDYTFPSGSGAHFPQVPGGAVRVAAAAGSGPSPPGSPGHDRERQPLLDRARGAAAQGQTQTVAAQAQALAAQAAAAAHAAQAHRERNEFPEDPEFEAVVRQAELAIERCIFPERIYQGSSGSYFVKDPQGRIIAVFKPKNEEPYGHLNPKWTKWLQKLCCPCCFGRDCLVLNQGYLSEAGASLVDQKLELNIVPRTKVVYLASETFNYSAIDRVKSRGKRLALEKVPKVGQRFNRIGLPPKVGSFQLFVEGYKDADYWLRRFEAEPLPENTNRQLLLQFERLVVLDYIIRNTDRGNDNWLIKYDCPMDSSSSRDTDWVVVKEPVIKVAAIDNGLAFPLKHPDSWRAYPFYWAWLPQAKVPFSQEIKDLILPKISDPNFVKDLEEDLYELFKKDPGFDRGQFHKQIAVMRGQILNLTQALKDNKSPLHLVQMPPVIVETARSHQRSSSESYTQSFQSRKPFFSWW
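ADP-Glo luminescence measured ADP generated by PI4K2A enzyme (4 ug/mL before mixing) with 1.2 mM PI substrate (pre-mix) and 300 microM ATP (pre-mix). Tris pH7.5 buffer with MgCl2, Triton X-100; 1 h reaction at ambient temperature.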
KB-3-1 tox = kills parental KB-3-1 adenocarcinoma cells; Potency, µM (series often up to 46.1 µM), usual class: cytotoxic; KB-3-1 viability, CellTiter-Glo ATP luminescence, 72 h; 400,000 tested, 1.4% active; note: potency is the fitted concentration of half-maximal effect; nearly all actives have a fitted effect of over 60% in size
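KB-3-1 cells, DMEM (no phenol red) + 10% FBS; compound by pin transfer, 72 h, 37 °C. Readout: CellTiter-Glo luminescence after 10 min. Data normalized, curve-fitted.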
A549 viability = counter-screen for Nrf2 inhibitors: cytotoxicity in A549 cells | A549 ARE-Fluc cells, CellTiter-Fluor viability, 18-24 h | Potency, µM (doses to about 46 µM), for inactives: top-dose activity change, negative = cytotoxicity, actives largely listed as inhibitors | 390,000 tested, 0.16% active; note: potency is the fitted concentration of half-maximal effect
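A549 ARE_Fluc cells in 5% FBS OPTI-MEM were exposed to compounds in concentration-response for 18-24 h at 37 deg C. Viability was read by CellTiter-Fluor fluorescence (Ex 405/Em 525) after 30 min, before the luciferase read.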
Giardia kill = kills Giardia lamblia. 340,000 tested, 0.15% active. Giardia lamblia trophozoite viability. activity change, % at 7.66 µM, hits read low; in the data active = activity change below about -80%; inconclusive = between about -30% and that limit;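 note: parasites exposed to compound for two days anaerobically before the ATP read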
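Trophozoites 100 cells/well + cpd; 48 hrs, 37 deg C, anaerobic. ATPLite 1-Step added, 15-30 min RT, luminescence read (ATP-based viability).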
Nrf2 inh = inhibitors of Nrf2 signaling; A549 ARE-Fluc reporter, luciferase luminescence, 18-24 h; Potency, µM (top dose mostly 46 µM), without a hit: top-dose activity change, negative = inhibition, hits mostly inhibitors; 360,000 tested, 2.1% active; AID 504444; note: potency is the fitted concentration of half-maximal effect; nearly all actives have a fitted effect of over 60% in size
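Concentration-response testing used A549 ARE_Fluc cells at 5000 cells/well. Following an 18-24 h compound incubation, viability was read by fluorescence (Ex 405/Em 525) and luciferase output by luminescence.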
An asterisk follows results filed as active; i = inactive; ? = inconclusive; nt = not tested or not shown; ! = not active in a repeat. Sampled rows, rich in hits. Any-hit rate of the full collection: about 5.7%. Unless noted, calls come from the whole dose curve; as a rule, active = well fitted curve in the direction sought with a large enough effect; inconclusive = small, poorly fitted or top-dose-only effect, or another doubt; inactive = no such curve, though single readings can be large; an effect the other way counts as inactive or inconclusive. Unless noted, % is set by controls: 0 for no effect and ±100 for the full control effect.

SMILES	KB-V1 MDR tox	PI4K2A inh	KB-3-1 tox	A549 viability	Giardia kill	Nrf2 inh
COc1cc([N+](=O)[O-])cc(/C=N/NC(=O)C(C)Nc2ccccc2C)c1O (centres undefined)	12µM*	5	?	?	7	-2%
Cc1csc(NC(=O)CSc2nc(C(C)C)nc3ccccc23)n1	15µM*	-2	?	-2%	5	?
COc1ccc(NC(=O)C2CC3C=CC2C3)c([N+](=O)[O-])c1 (centres undefined)	21µM*	-2	i	?	12	10%
Cc1ccc(Oc2nnc(-c3ccc(C)cc3)c3ccccc23)cc1	18µM*	-2	?	-14%	2	9%
CCCCOCCCNC(=O)C[C@H]1C[C@@]2(C(=O)OC)C(=C[C@H](C(C)C)O[C@@H]2C2CC2)N(Cc2cccc3ccccc23)C1=O	nt	-4	nt	nt	nt	nt
Cc1cc(C)n(Cc2ccc(NC(=O)c3ccc(COc4ccccc4Br)cc3)cc2)n1	2.6µM*	0	16µM*	?	-8	nt
COc1ccc(/C=C/c2ccccc2)cc1C1C2C=CCCC2(C)C(=O)N1Cc1ccccc1 (centres undefined)	nt	nt	nt	1%	-8	5%
CCN(CC)C(=O)C1CN2CCc3cc(OC)c(OC)cc3C2CC1OC(C)=O (centres undefined)	nt	-3	nt	nt	nt	nt
Cc1ccc(NC(=O)CCSc2nnc(Cc3ccccc3)o2)cc1	?	7	i	-3%	0	-5%
CCOC(=O)c1cnc(N2CCN(c3ccc(C)cc3C)CC2)c2ccccc12	nt	-7	nt	6%	nt	nt
CC(C)N(C(=O)CSc1ccc(S(=O)(=O)N2CCCCC2)cn1)c1ccccc1	i	-2	?	-1%	5	9.2µM*
O=C(CNC1CCCC1)Nc1ccc(N2CCCCCC2)cc1	?	-2	i	-2%	4	7%
COC(=O)C1=C(Nc2ccc(C)cc2)C=C(C)C(C(=O)OC)C1c1ccc(OC)cc1 (centres undefined)	i	5	i	nt	10	-26%
Cc1ccc(CNC(=O)CN(c2ccc(C(C)C)cc2)S(=O)(=O)c2c(C)n[nH]c2C)cc1	i	0	i	?	nt	23µM*
COc1ccc2c(c1)CCCN2C(=O)C1CCCN(S(=O)(=O)c2ccc(C(C)(C)C)cc2)C1 (centres undefined)	nt	-6	nt	nt	nt	nt
O=C1[C@H](Cc2ccccc2)NCCCC[C@@H](c2ccc(Cl)cc2)N1Cc1ccc(Cl)cc1	?	2	12µM*!	2%	-14	16%
CCC(=O)Nc1c(C#N)c2nc3ccccc3nc2n1-c1ccc(C)cc1	?	-8	i	28%	-1	?
O=c1cc(N2CCCCC2)c(-c2ccccc2)nn1Cc1c(Cl)cccc1Cl	?	4	?	?	16	18µM*
CN1/C(=C\C=O)C(C)(C)c2ccccc21	i	7	i	2%	-1	-26%
COc1ccc(-c2cc(C(=O)N(C3CCCCC3)C3CCCCC3)no2)cc1	nt	2	nt	nt	nt	nt
CC(C)C(=O)N1CCC(c2nc(-c3ccc(S(=O)(=O)N4CCCC4)cc3)no2)CC1	12µM*	-7	i	0%	9	-24%
CN(C)S(=O)(=O)c1cccc(NC(=O)/C=C/c2ccc(S(=O)(=O)N3CCOCC3)cc2)c1	nt	-1	nt	-4%	12	23µM*
CC(=O)c1cccc(NC(=S)NCCc2ccc(Cl)cc2)c1	18µM*	10	?	2%	-11	-22%
COCOCCn1cc(CN2CCS(=O)(=O)N(Cc3ccc(-c4ccc(Cl)c(Cl)c4)cc3)C(C)C2=O)nn1 (centres undefined)	?	-6	15µM*	nt	nt	nt
COc1ccc(-n2c(N)c(C(=O)NCc3ccco3)c3nc4ccccc4nc32)cc1	i	0	i	-4%	10	?
SMILES	KB-V1 MDR tox	PI4K2A inh	KB-3-1 tox	A549 viability	Giardia kill	Nrf2 inh
CCCc1nc2ccccc2c(=O)n1NC(=O)c1c(O)c2cccc3c2n(c1=O)CCC3	?	-6	?	-4%	0	2%
CC(C)N(C(=O)CN(C#N)c1nc(N(C)C)nc(N(C)C)n1)c1ccccc1	6.5µM*	6	i	-2%	-3	13%
Cc1cccc(/N=C/c2sc3ccccc3c2O)n1	i	-3	i	-13%	2	-14%
COc1ccc(N2CCN(CCCNC(=O)Cn3c(=O)c4cccn4c4cccnc43)CC2)c(OC)c1	nt	-3	nt	nt	nt	nt
Cc1cc(-c2n[nH]c(=S)n2N=Cc2ccc(-c3ccccc3)cc2)n[nH]1	nt	-2	nt	nt	nt	nt
CC(C)(C)C(=O)N1CCN(S(=O)(=O)c2ccc3c(c2)OCCCO3)CC1	?	-2	15µM*	-21%	2	?
CN1CCN(C(=O)c2ccc(CN3CCOCC3)cc2)CC1	i	-4	i	-5%	24	-1%
CCOC(=O)[C@]12CCCCC/C=C\1N(CCc1ccc(Cl)cc1)C(=O)[C@H]2CC(=O)NCc1cccc(C(F)(F)F)c1	nt	-2	nt	nt	nt	nt
O=C(OCc1cn(Cc2ccc(F)cc2)nn1)N1CCOCC1	nt	-1	nt	nt	nt	nt
O=C(c1sc2ccccc2c1Cl)N(Cc1ccco1)C1CCS(=O)(=O)C1 (centres undefined)	?	5	i	2%	1	nt
COc1ccc(OC)c(NC(=O)Cn2c(=O)cc(C)c3c(C)nn(-c4cccc(Cl)c4C)c32)c1	nt	4	nt	?	nt	21µM*
[O-][N+](=NC1C=Cc2ccccc21)C1C=Cc2ccccc21 (centres undefined)	i	nt	?	nt	nt	nt
Cn1c(=O)n(C)c2cc(NS(=O)(=O)c3ccc(C(C)(C)C)cc3)ccc21	?	-4	i	-6%	-3	10µM*
CCCCNC(=S)Nc1ccc([N+](=O)[O-])cc1	?	3	?	?	9	18µM*
C=CCn1c(SCC(=O)NCc2ccc3c(c2)OCO3)nnc1-c1cccnc1	i	3	i	1%	10	-18%
CC(=O)Nc1ccc(OCc2cccc(C3Nc4ccccc4C(=O)N3Cc3ccco3)c2)cc1 (centres undefined)	nt	nt	nt	-9%	nt	-14%
CN1c2ccccc2C(C)(C)C12CC(c1ccc(S(=O)(=O)N3CCCCC3)cc1)=NO2 (centres undefined)	?	0	i	4%	-5	15%
COC(=O)[C@]12C[C@H](CC(=O)NCc3cccc(C(F)(F)F)c3)C(=O)N(Cc3ccc4c(c3)OCO4)C1=C[C@H](C(C)C)O[C@@H]2C1CC1	nt	-1	nt	nt	nt	nt
Cc1ccc2nc(-c3ccc(NC(=O)C4CCCO4)cc3)[nH]c2c1 (centres undefined)	9.2µM*	-8	i	2%	?	?
CCc1ccc(NC(=O)N(C2CCCCC2)C(C)c2cccnc2)cc1 (centres undefined)	21µM*	-2	i	0%	-4	?
CCc1ccc(S(=O)(=O)NCCc2csc3nc(-c4ccccc4)nn23)s1	nt	3	nt	-1%	nt	nt
